From PubChem BioAssay (NCI)
About 83,000 compounds went through this panel and 20% of them were active in at least one assay; those are over-represented in the sample as a whole.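 Plates (96-well) were seeded with cells, treated with compound at one concentration, and incubated for 48 hours before percent growth was determined.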 Calls of active or inactive are those of the source. How the source made its calls: active means growth percent below 10; inactive means the rest.

Legend:
Experiment in all cases: NCI-60 one-dose screen, 48 h (100 = growth as untreated, 0 = no growth, -100 = all killed)
Conditions in all cases: 10 µM unless noted
[1] = tested on: SK-MEL-2 melanoma
[2] = tested on: EKVX NSCLC
[3] = tested on: SN12C renal
[4] = tested on: UO-31 renal
[5] = tested on: TK-10 renal
[6] = tested on: ACHN renal
[7] = tested on: CAKI-1 renal
[8] = tested on: A498 renal
[9] = tested on: CCRF-CEM leukemia
[10] = tested on: MOLT-4 leukemia

Compound | growth [1] | growth [2] | growth [3] | growth [4] | growth [5] | growth [6] | growth [7] | growth [8] | growth [9] | growth [10]
CCCC(CCC)NCC(O)c1cc(-c2ccc(C(F)(F)F)cc2)nc(C(F)(F)F)c1 (stereo not given) | -66.1% (active) | -9.08% (active) | -78.5% (active) | -44.9% (active) | -63.8% (active) | -60.1% (active) | -28.1% (active) | -31% (active) | -7.92% (active) | -30.6% (active)
CCN(CC)c1ccc2nc3c4ccccc4c(=O)cc-3n(-c3ccccc3)c2c1 | -37.2% (active) | -4.16% (active) | 13.2% (inactive) | -26.2% (active) | 13.6% (inactive) | -1% (active) | -17.8% (active) | 17.6% (inactive) | 15.7% (inactive) | 2.41% (active)
FC(F)(F)c1ccc(/C=N/Nc2nnc3n2N=C(c2ccc(Cl)cc2)CS3)cc1 | 84.2% (inactive) | 66.3% (inactive) | 57.8% (inactive) | 39.7% (inactive) | 53.1% (inactive) | 28.4% (inactive) | 63.5% (inactive) | 69.9% (inactive) | 99.4% (inactive) | 79.5% (inactive)
CCN(CC)Cc1cc(Nc2nc(NC3CCC(N(C)C)CC3)c3ccccc3n2)ccc1OC (stereo not given) | 116% (inactive) | 89% (inactive) | 71.5% (inactive) | 73.3% (inactive) | 105% (inactive) | 90.8% (inactive) | 102% (inactive) | 119% (inactive) | 66.1% (inactive) | 48.2% (inactive)
O=C(OCc1ccc2c(Cl)cc(Cl)c(O)c2n1)c1cc2ccccc2[nH]1 | -54.6% (active) | -71.9% (active) | -60.6% (active) | -100% (active) | -94.1% (active) | -96.7% (active) | -98% (active) | -78.4% (active) | 0% (active) | -8.99% (active)
COC(=O)C(CCC(=O)CCl)N1C(=O)c2ccccc2C1=O (stereo not given) | 67.4% (inactive) | 108% (inactive) | 69.9% (inactive) | 48.4% (inactive) | 54% (inactive) | 71.2% (inactive) | 67.9% (inactive) | 123% (inactive) | 5.21% (active) | 42.6% (inactive)
COc1cc(C)cc2oc3oc(=O)c(-c4csc(-c5cc6ccccc6oc5=O)n4)cc3c(=O)c12 | 124% (inactive) | 107% (inactive) | 102% (inactive) | 88.6% (inactive) | 121% (inactive) | 104% (inactive) | 96.1% (inactive) | 107% (inactive) | 105% (inactive) | 108% (inactive)
Oc1c(C(c2ccc(F)cc2)N2CCCCC2)ccc2cncnc12 (stereo not given) | -16.6% (active) | 16.9% (inactive) | 10% (inactive) | 11% (inactive) | 9.03% (active) | 10.9% (inactive) | 19% (inactive) | -8.07% (active) | 18.5% (inactive) | 13.1% (inactive)
CN=C1C=C/C(=N/N=c2/ccn(O)cc2C)C=C1C | 97.6% (inactive) | 87.4% (inactive) | 90% (inactive) | 77.6% (inactive) | 118% (inactive) | 93.8% (inactive) | 93.9% (inactive) | 96% (inactive) | 105% (inactive) | 89.1% (inactive)
CC1(C)CC[C@]2(C(=O)N3CCNCC3)CC[C@]3(C)C(=CC[C@@H]4[C@@]5(C)CCC(=O)C(C)(C)[C@@H]5CC[C@]43C)[C@@H]2C1 | 105% (inactive) | 96.7% (inactive) | 101% (inactive) | 94.8% (inactive) | 101% (inactive) | 112% (inactive) | 94.2% (inactive) | 126% (inactive) | 106% (inactive) | 103% (inactive)
CCCCC(CCc1ccccn1)C(=O)c1ccccc1 (stereo not given) | 116% (inactive) | 102% (inactive) | 122% (inactive) | 79.7% (inactive) | 127% (inactive) | 116% (inactive) | 99.5% (inactive) | 105% (inactive) | 98.3% (inactive) | 112% (inactive)
Nc1nc(N)c2cc(CNc3ccc(Cl)c(Cl)c3)ccc2n1 | 42% (inactive) | 31.4% (inactive) | 27.4% (inactive) | 0.0737% (active) | 31.5% (inactive) | 22.5% (inactive) | 14.8% (inactive) | 43.1% (inactive) | 2.81% (active) | -44.2% (active)
COc1ccc2c(c1)CCCC21C(=O)Nc2c(Cl)cccc21 (stereo not given) | 43% (inactive) | 91% (inactive) | 82.6% (inactive) | 82.8% (inactive) | 95.4% (inactive) | 85.1% (inactive) | 54.9% (inactive) | 79.6% (inactive) | 60.9% (inactive) | 52.1% (inactive)
c1ccc(C(Nc2ccccn2)(c2ccccc2)c2ccccc2)cc1 | 74.5% (inactive) | 38.1% (inactive) | 75.9% (inactive) | 35.4% (inactive) | 85.5% (inactive) | 69.3% (inactive) | 63.3% (inactive) | 72% (inactive) | 81.2% (inactive) | 66.3% (inactive)
CCc1oc2ccccc2c1C(=O)c1cc(I)c(O)c(I)c1 | 1.14% (active) | 84.5% (inactive) | 46.4% (inactive) | 80% (inactive) | 87.7% (inactive) | 72.9% (inactive) | 45.9% (inactive) | 98.2% (inactive) | 66.2% (inactive) | 32.5% (inactive)
CCN(CC)Cc1cc(Nc2ccnc3cc(Cl)ccc23)cc(-c2ccc(Cl)cc2)c1O | 80.1% (inactive) | 2.25% (active) | 23.6% (inactive) | -21.4% (active) | 5.81% (active) | 57.1% (inactive) | 54.8% (inactive) | 48.9% (inactive) | 45% (inactive) | 24% (inactive)
COc1cc(NCCCCC(C)N)c2nccc(C)c2c1 (stereo not given) | 105% (inactive) | 78.3% (inactive) | 87.1% (inactive) | 38.2% (inactive) | 99.1% (inactive) | 94% (inactive) | 94.8% (inactive) | 68.6% (inactive) | 99.7% (inactive) | 81.7% (inactive)
O=[N+]([O-])c1cccc(N=C(Nc2cccc([N+](=O)[O-])c2)c2ccccc2)c1 | 77.9% (inactive) | 81.4% (inactive) | 83.4% (inactive) | 40.5% (inactive) | 78.8% (inactive) | 93.8% (inactive) | 80.3% (inactive) | 104% (inactive) | 65.3% (inactive) | 59.4% (inactive)
O=c1[nH]c2ccccc2n2cc3cccnc3c12 | 105% (inactive) | 86.4% (inactive) | 51.2% (inactive) | 67.8% (inactive) | 83.7% (inactive) | 49.1% (inactive) | 68.1% (inactive) | 51.2% (inactive) | 74.5% (inactive) | 48.4% (inactive)
CC(C)=CCC[C@H](C)c1ccc(C)c2c1OCN(CCO)C2 | 99.2% (inactive) | 97.2% (inactive) | 79.6% (inactive) | 42.4% (inactive) | 88.4% (inactive) | 90.1% (inactive) | 91.6% (inactive) | 47.2% (inactive) | 87.5% (inactive) | 101% (inactive)
Cc1cc(NC(=O)c2ccc(N)cc2)ccc1N=Nc1ccc2cc(S(=O)(=O)O)cc(S(=O)(=O)O)c2c1 | 121% (inactive) | 99.9% (inactive) | 109% (inactive) | 101% (inactive) | 97.9% (inactive) | 95.2% (inactive) | 91.5% (inactive) | 90.6% (inactive) | 87.1% (inactive) | 112% (inactive)
COC(=O)c1cc(Cl)cc([N+](=O)[O-])c1O | 135% (inactive) | 88.8% (inactive) | 108% (inactive) | 87.1% (inactive) | 118% (inactive) | 106% (inactive) | 92.6% (inactive) | 89.5% (inactive) | 25.6% (inactive) | 61.6% (inactive)
COc1cc(/C=C/C(=O)c2c(C)nc3ccccc3c2C)ccc1OCCCOc1cc2c(cc1OC)C(=O)N1CCC[C@H]1C=N2 | -61.3% (active) | -76.4% (active) | 10.2% (inactive) | 14.2% (inactive) | -65.8% (active) | -41.2% (active) | 4.18% (active) | -76.4% (active) | -48.6% (active) | -25.5% (active)
C/C(=C\C(=N\N=C(N)N)c1ccc(Cl)cc1)c1ccc(Cl)cc1 | -86.4% (active) | -28.2% (active) | -73.8% (active) | -80.1% (active) | -83.4% (active) | -85.8% (active) | -58.4% (active) | -93.6% (active) | -22.5% (active) | -48% (active)
O=C(CSc1ccc(Cl)cc1)Nc1ccc(-c2nc3ccccc3s2)c(Cl)c1 | 92.9% (inactive) | 59.6% (inactive) | 46.5% (inactive) | 38.2% (inactive) | 85.4% (inactive) | 54.1% (inactive) | 53.5% (inactive) | 32.1% (inactive) | 41.6% (inactive) | 68.3% (inactive)
COc1cccc2nc(Nc3cccc(NC(=O)c4cc(N5CCOCC5)cc(C(F)(F)F)c4)c3)ccc12 | 79.4% (inactive) | 64% (inactive) | 57% (inactive) | 42.3% (inactive) | 65.9% (inactive) | 45.1% (inactive) | 60.7% (inactive) | 99.4% (inactive) | 48.9% (inactive) | 35.2% (inactive)
O=[N+]([O-])c1ccccc1CN1CCCCC1 | 100% (inactive) | 86.8% (inactive) | 105% (inactive) | 89.4% (inactive) | 121% (inactive) | 113% (inactive) | 108% (inactive) | 99.5% (inactive) | 85.4% (inactive) | 115% (inactive)
